This is part of a sample that, as a whole, favours compounds with a hit. Of some 83,000 tested, about 20% had one in any assay.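 Percent growth is the endpoint: 0 to 100 indicates growth inhibition (40 means 60% inhibition), 0 means no net growth, and negative values indicate cell death.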 Unmarked numbers belong to inactive results. Active and inactive are the calls of the source. The calls were made as follows: active = growth percent below 10; inactive = the rest.
Test system: MDA-MB-468 breast
Experiment: NCI-60 one-dose screen, 48 h (100 = growth as untreated, 0 = no growth, -100 = all killed)
Conditions: 10 µM unless noted

SMILES	growth
Cc1cc(C)c([I+]c2c(C)cc(C)cc2C)c(C)c1	-41.9% (active)
COc1cc2cc3c(nc2cc1OC)CCN3Cc1ccc(NC(=O)c2ccc(Cl)c(C(F)(F)F)c2)cc1	12.9%
CCCCC(=O)Nc1nc2ccc(SCCC)cc2s1	20%
Cc1cc(O)c(C2=NN(c3ccc(S(N)(=O)=O)cc3)C(c3ccc(Cl)cc3)C2)c(C)c1Cl (stereo not given)	43.7%
NC(N)=Nc1nc2ccccc2n2c1nc1ccccc12	35.1%
COc1cc2nc(Cl)nc(Nc3cccc(C(=O)/C=C/c4ccc(Br)cc4)c3)c2cc1OC	85.7%
NS(=O)(=O)c1ccc(N2Cc3cc(Cl)ccc3OC3=C2C(=O)N(CC2CCCCC2)C3=O)cc1	-81.1% (active)
O=c1ccn(Cc2cn(-c3c4ccccc4nc4ccccc34)nn2)c(=O)[nH]1	-50.8% (active)
CC1(C=O)NC(=O)NC1=O (stereo not given)	101%
CCCCCCCCCCCCNC(=O)[C@H]1CSC(c2ccsc2)N1 (stereo not given in full)	-74.1% (active)
CS(=O)(=O)c1ccc2c(c1)c1c(n2S(=O)(=O)c2ccc(Cl)cc2)CCCC1	42.3%
C#C[C@]1(O)CC[C@H]2[C@@H]3CC=C4c5sc(Nc6ccc(Cl)cn6)nc5CC[C@]4(C)[C@H]3CC[C@@]21C	68.4%
O=C(N/N=C(\CS(=O)(=O)c1ccccc1)c1cc2ccccc2oc1=O)c1ccccc1	117%
O=C1CCCCN1CCCCC#Cc1cccc(C#Cc2cccnc2)c1	73.8%
COCCNC(C)=O	96.1%
COc1cc2oc(-c3cccc(N)c3)cc(=O)c2c(OC)c1OC	99.9%
O=C1Nc2cc(-c3ccc(O)cc3)ccc2/C1=C/c1ccc[nH]1	-29.2% (active)
COc1ccc(C(=O)C(CN(C)C)c2ccccc2)cc1 (stereo not given)	-58.5% (active)
COc1ccc(-c2nc(SCCC(C)C)nc(Nc3ccc(F)c(Cl)c3)c2C#N)cc1	71.5%
O=S(=O)(NCCCNc1nccc(-c2c(-c3ccc(F)cc3)nc3sccn23)n1)c1ccc2ccccc2c1	51.8%

SMILES	growth
CCOC(=O)NC(/C=C/c1ccccc1)NC(=O)OCC	99.7%
c1nc2ccc(-c3cc4ccc5[nH]ncc5c4c4c3CCCC4)cc2[nH]1	17.1%
CCC(=C(c1ccc(OCCCN(C)C)cc1)c1ccc(OCCCN(C)C)cc1)c1ccc(Cl)cc1	-74.4% (active)
C=C(C)[C@@H]1CC[C@]2(C(N)=O)CC[C@]3(C)[C@H](CC[C@@H]4[C@@]5(C)C/C(=C/c6ccco6)C(=O)C(C)(C)[C@@H]5CC[C@]43C)[C@@H]12	87.6%
CCOC(=O)c1ccc(N2NC(=O)/C(=C/c3ccc([N+](=O)[O-])o3)C2=O)cc1	106%
CCCCCc1ccc(S(=O)(=O)Nc2cc(-c3csc(NC(=O)CN4CCN(C)CC4)n3)ccc2N2CCN(C)CC2)cc1	51.7%
C=C(C)[C@@H]1CC[C@]2(C(N)=O)CC[C@]3(C)[C@H](CC[C@@H]4[C@@]5(C)CC[C@H](O)C(C)(C)[C@@H]5CC[C@]43C)[C@@H]12	-56% [100 µM] (active)
CNCCCOc1c(Br)cc(CCNC(=O)/C(Cc2ccc(OC)c(Br)c2)=N/O)cc1Br	48.5%
CC/C(=C(/c1ccc(Cl)cc1)c1ccc(OCCN2CCCCC2)cc1)c1ccc(Cl)cc1	51.9%
CCOC(=N)CC(=O)Nc1cccc(C)c1Cl	90.8%
COc1ccccc1Nc1cc(O)c2c(=O)cc(-c3ccccc3)oc2c1	-1.72% (active)
Cc1cc2nc3c4cc(C=O)ccc4n(CCN(C)C)c3nc2cc1C	-5.88% (active)
COc1ccc(C/C(C)=C(/c2ccc(OCCN3CCCCC3)cc2)c2ccc(OC(=O)NCc3ccccc3)cc2)cc1	-82.7% (active)
CC1(C)S[C@@H]2[C@H](NC(=O)[C@H](C(=O)O)c3cccs3)C(=O)N2[C@H]1C(=O)O	102%
O=[N+]([O-])c1cccc(-c2nc3cc4nc5ccccc5[nH]c4cc3n2)c1	95.5%
COc1ccc2nc(SCC(=O)Nc3ccccc3C)[nH]c2c1	98%
O=C(O)Cc1ccc(O)c(O)c1	86%
COc1ccc(Oc2ccc(/C=N/NC(=O)CSc3nc4ccccc4c(=O)n3-c3ccc(Cl)cc3)cc2)cc1	66.8%
CC1=C2C(=C[C@@](C)(COS(N)(=O)=O)[C@@H]2O)C(=O)[C@](C)(O)C12CC2	-34% (active)
CN1CCN(Cc2ccc(NC(=O)c3cncc(C#Cc4c(N)ncc5cc(F)ccc45)c3)cc2C(F)(F)F)CC1	55.6%
